Bioassay records deposited in PubChem by National Center for Advancing Translational Sciences (NCATS).
A selection: hits, their analogues and other compounds. The true share with any hit is near 6.5%.
HT1080 IDH1KD tx: qHTS for induction of synthetic lethality in tumor cells producing 2HG: qHTS for the HT-1080-IDH1KD cell line | AID 686971, 2013 | Potency, µM (highest dose often 46.1 µM), for the others: top-dose activity, negative = toxicity, usual class: cytotoxic | HT-1080 IDH1 knockdown viability, ATP luminescence, 48 h | 2% of 360,000 active;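 note: potency is the fitted concentration of half-maximal effect; 0% = DMSO wells and -100% = cell-free medium wells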
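Using the IDH1-knockdown HT-1080 line run in the same batch and compound series as the NT line, viability after 48 h at 37 °C was determined by CellTiter-Glo luminescence and expressed as % activity.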
Giardia kill: Small Molecules that selectively kill Giardia lamblia: qHTS; AID 540267, 2011; Giardia lamblia trophozoite viability; 0.15% of 340,000 active; activity change, % at 7.66 µM, hits read low; in the data active = activity change below about -80%; inconclusive = between about -30% and that limit;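 note: parasites exposed to compound for two days anaerobically before the ATP read; % is set by controls: 0 for no effect and ±100 for the full control effect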
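Viability, read as ATP luminescence: trophozoites at 100 cells/well, compound added, 48 hrs anaerobic at 37 deg C, then 15-30 min room-temperature development before reading.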
HT1080-NT tox: qHTS for induction of synthetic lethality in tumor cells producing 2HG: qHTS for the HT-1080-NT fibrosarcoma cell line | Potency, µM (titrated, usually from 46.1 µM), inactives show at the highest dose activity, negative = less viability, usual class: cytotoxic | HT-1080-NT fibrosarcoma viability, CellTiter-Glo ATP luminescence, 48 h | 1.6% of 360,000 active;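 note: NT is the 2HG producing partner of a matched IDH1 knockdown line; potency is the fitted concentration of half-maximal effect; 0% = DMSO-treated cells and -100% = media-only wells without cells; nearly all actives have a fitted effect of over 55% in size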
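A 48-hour cytotoxicity screen used HT-1080-NT cells plated 2 hours before compound delivery. ATP-based CellTiter-Glo luminescence measured viability, normalized to DMSO and no-cell controls.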
TGFb inhibitor: qHTS for Inhibitors of TGF-b; 1.2% of 410,000 active; Potency, µM (doses to about 46.1 µM), for inactives: at the highest dose activity, negative = inhibition, actives largely listed as inhibitors; HepG2 CAGA-GFP TGF-b/SMAD3 reporter, GFP fluorescence, 18 h; TGF-beta stimulated, 500 pg/mL final; AID 588855, 2011; note: potency is the fitted concentration of half-maximal effect; % is set by controls: 0 for no effect and ±100 for the full control effect; nearly all actives have a fitted effect of over 65% in size
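Inhibition was scored as loss of TGF-beta-induced (500 pg/mL final, 18 hours, 37 degrees C) GFP in HEPG2 cells carrying a CAGA-GFP reporter, in DMEM with 1% FBS. Well GFP was summed per cell; Activity was normalised to unstimulated and stimulated DMSO wells, then concentration-response fitting.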
IL-1B inflam inh: qHTS for Inhibitors of Inflammasome Signaling: IL-1-beta AlphaLISA Primary Screen. THP-1 LPS/ATP IL-1B secretion, AlphaLISA, 16 h; stronger effect = lower value. 4.7% of 360,000 active. activity change, % at 57.5 µM; in the data active = activity change below about -50%; inconclusive = mostly about -30% to -49%; note: % is set by controls: 0 for no effect and ±100 for the full control effect
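THP-1 cells pretreated 1 hr with compounds (up to 57.5 uM final), then stimulated with LPS (250 ng/mL final) plus ATP (1.25 mM final); secreted IL-1B measured by AlphaLISA after 16 hr, decreased signal indicating inhibition.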
HepG2 tox: qHTS for Inhibitors of TGF-b: Cytotox Counterscreen. AID 588856, 2011. HepG2 CAGA-GFP viability, ATP luminescence, 18 h. Potency, µM (top dose mostly 46.1 µM), for inactives: at the top dose activity change, negative = cytotoxicity, hits mostly cytotoxic. 0.76% of 410,000 active; note: potency is the fitted concentration of half-maximal effect
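CellTiter-Glo luminescence gave cytotoxicity after 18 hours at 37 degrees C. The cells were HepG2 CAGA-GFP in 1% FBS DMEM, stimulated with 500 pg/mL TGF-beta after compound addition. %Activity was normalised to no-cell wells (complete cell-killing) and DMSO (no toxicity), and curves were fitted and classified.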
Numbers without * were called inactive; ? = inconclusive; . = no result given; [ ] = another dose, or the depositor's remark. Unless noted, calls come from the whole dose curve; as a rule, active = well fitted curve in the direction sought with a large enough effect; inconclusive = small, poorly fitted or top-dose-only effect, or another doubt; inactive = no such curve, though single readings can be large; an effect the other way counts as inactive or inconclusive.

SMILES | HT1080 IDH1KD tx | Giardia kill | HT1080-NT tox | TGFb inhibitor | IL-1B inflam inh | HepG2 tox
CCOC(=O)Cc1ccc(NC(=O)n2ncc3c(C)cccc32)cc1 | . | . | . | 16% | . | -28%
Cc1ccc(C(=O)c2c3ccc(C(F)(F)F)cc3[n+]([O-])n2CCCN)cc1 | 1% | -90* | 2% | -13% | -53* | -32%
Cc1cc(N2CCN(C(=O)Oc3ccc([N+](=O)[O-])cc3)CC2)c2ccccc2n1 | ? | . | ? | . | 0 | .
OC[C@@H]1CN(Cc2ccncc2)C[C@H](n2cnc3c(NC4CC4)ncnc32)O1 | 0% | . | 12% | 16% | 20 | 4%
Cc1ccsc1C(=O)OCC(=O)N(Cc1ccccc1)C(C)C | 5% | 6 | 6% | 1% | 1 | -3%
O=C(COC(=O)CNC(=O)c1ccc(Cl)cc1Cl)NNC(=O)c1ccccc1F | 18% | -1 | 8% | 11% | 1 | -1%
CCOC(=O)CC(NC(=O)Cn1nnc(-c2ccc(C(F)(F)F)cc2)n1)c1ccccc1Cl (stereo not given) | . | . | . | 4% | . | -15%
O=C1NC2(CCC3(CC2)OCCO3)NN1c1ccccc1 | 7.3µM* | 2 | 6.5µM* | -3% | -1 | -26%
COc1cccc(NC(=O)CN(C)C(=O)c2sc3cc(Cl)ccc3c2Cl)c1 | -3% | 13 | -7% | ? | ? | -40%
CC(C)NC(=O)CSc1nc(Cc2ccccc2)nc2ccccc12 | -14% | 10 | 0% | 8% | -70* | -14%
CC(C)C[C@@H](CO)NS(=O)(=O)c1c(F)cccc1F | 1% | 34 | 0% | 4% | 18 | -21%
NNc1nc2c(Cl)c(Cl)ccc2s1 | -26% | 5 | -14% | ? | -60* | -19%
CC1=C(C(=O)Nc2ccc(Cl)cc2)C(CC(C)C)n2nc(SCc3ccccc3C)nc2N1 (stereo not given) | . | . | . | 10% | . | 1%
CC(C)(C)C(=O)C[n+]1ccccc1 | 1% | -2 | 8% | ? | 7 | 14%
CC1Cc2ccccc2N1CC(=O)Nc1cccc(S(N)(=O)=O)c1 (stereo not given) | 11% | -19 | -1% | 5% | 35 | 6%
Cc1[nH]c(-c2ccc(F)cc2)cc1C(=O)N1CCN(c2ccccc2)CC1 | -21% | 12 | -28% | ? | -56* | -34%
CN1/C(=C\C(=O)COc2ccc3c(c2)OCO3)C(C)(C)c2ccccc21 | -28% | 6 | -22% | ? | -78* | -3%
COc1c(CC=C(C)C)cc(C2CC(=O)c3c(O)cc(O)cc3O2)cc1CC=C(C)C (stereo not given) | ? | -8 | ? | 14µM* | ? | 16µM*
CCc1ccc2c(CN3CCN(Cc4ccccc4)CC3)cc(=O)oc2c1 | -18% | 29 | -10% | 6% | -61* | -9%
C[C@@]12C(=O)Nc3ccccc3C(=O)N1[C@H]1c3cc(Cl)ccc3OC[C@@H]1[C@@H]2c1ccccc1 | 18µM* | 1 | ? | -15% | ? | -14%
COC(=O)CSC1=C(C#N)C(c2ccc(C)cc2)C2=C(CCCC2=O)N1 (stereo not given) | -7% | -20 | 0% | 18% | 0 | -5%
Cc1nc2c(sc3nc4c(cc32)COC(C)(C)C4)c(=O)n1CC(=O)NCc1ccco1 | ? | 1 | 7.1µM* | -16% | 62 | 2%
Cc1ccc(C(=O)Oc2ccccc2N2C(=O)C3CCC(C)CC3C2=O)cc1 (stereo not given) | 8% | 0 | 11% | 0% | 0 | 4%
O=C(NCc1nnnn1-c1ccc(F)cc1)c1ccc([N+](=O)[O-])o1 | 12µM* | -95* | ? | 14µM* | -97* | -180%
Cc1ccc(CCC(=O)Nc2ncc(Cc3cccc(Cl)c3Cl)s2)o1 | ? | 11 | 0.73µM* | ? | 14 | 1%
SMILES | HT1080 IDH1KD tx | Giardia kill | HT1080-NT tox | TGFb inhibitor | IL-1B inflam inh | HepG2 tox
Cn1c(C(=O)N[C@@H](Cc2ccccc2)C(=O)O)cc2cc(Cl)ccc21 | -14% | 1 | -2% | ? | 44 | 5%
Cc1nnc(NC(=O)C2CCN(c3nnnn3-c3ccccc3)CC2)s1 | -1% | 17 | 4% | 0% | 25 | -26%
C/C(=N/Nc1ccnc2cc(Cl)ccc12)c1ccc(O)cc1 | -4% | -15 | -8% | ? | -54* | -97%
Cc1ccc(N2CC(C(=O)N3CCC(C(=O)Nc4ccc(Br)cc4)CC3)CC2=O)cc1 (stereo not given) | ? | 1 | -3% | -28% | -61* | -12%
Cc1ccc(S(=O)(=O)CCN2CCN(c3ccccc3)CC2)cc1 | 7% | 33 | 29% | ? | -19 | 8%
CCN1/C(=C/c2ccc3cc(C)ccc3[n+]2CC)Sc2cc(C)c(C)cc21 | 12µM* | 17 | 18µM* | 85% | -98* | -13%
CCn1ncc(C2=NOC(C(=O)NCc3ccc(Cl)cc3)C2)c1C (stereo not given) | 6.3µM* | 5 | 4.5µM* | -15% | 55 | -4%
O=C(N/N=C(\c1ccccc1)c1ccccn1)c1ccccc1Cl | ? | -8 | -15% | ? | -104* | -48%
CN(C(=O)COC(=O)CNC(=O)CNC(=O)c1ccc(Cl)cc1Cl)c1ccccc1 | 0% | 0 | -1% | -13% | -143* | -10%
C[C@H]1CN([C@@H](C)CO)C(=O)Cc2cc(NC(=O)CCC(F)(F)F)ccc2O[C@H]1CN(C)S(C)(=O)=O | 10% | -4 | 11% | 6% | 14 | -5%
COc1ccc(C2c3c(n(C)c4ccccc34)C(=O)N2CC(=O)Nc2ccc(Cl)cc2)cc1 (stereo not given) | . | . | . | 2.5µM* | . | -29%
CC1CCc2nc3sc4c(c3c(N)c2C1)CCCC4 (stereo not given) | -3% | -14 | -4% | ? | . | -10%
O=c1[nH]c(CN2CCN(c3ccccc3O)CC2)nc2scc(-c3ccccc3Cl)c12 | ? | -8 | -28% | -25% | -52* | -19%
